Experiment [1] in a line: Primary qHTS for inhibitors of nuclear receptor binding SET domain protein 2 (NSD2) in an isogenic RCH-ACV NSD2 p.E1099K mutant (9B) (AID 1645876). (Quantitative high-throughput screening tests each substance at several concentrations.)
The nature of experiment [2]: Primary qHTS for inhibitors of nuclear receptor binding SET domain protein 2 (NSD2) in an RCH-ACV wild type WT cells (2C) (AID 1645877).

Structures are written as SMILES. Records with an inconclusive call do not appear. Unmarked numbers belong to inactive results. Calls of active or inactive are those of the source. The call rests on the fitted dose curve; in most records, active means well fitted curve in the direction sought with a large enough effect; inconclusive means small, poorly fitted or top-dose-only effect, or another doubt; inactive means no such curve, though single readings can be large; an effect the other way counts as inactive or inconclusive.
Further: nearly all actives have a fitted effect of over 70% in size.
On the % scale 0 is the no-effect control and ±100 the full control effect; potency means the concentration at half of the fitted maximal effect.

With `CCCCCCc1cccc(NC(=O)[C@H](N)CCP(=O)(O)O)c1`, the outcome in experiment [1] and in experiment [2] was “inactive [at 9.23 µM]” throughout.
For `CC(C)CC(=O)OC[C@H]1O[C@@](COC(=O)CC(C)C)(O[C@H]2O[C@H](CO)[C@@H](O)[C@H](O)[C@H]2O)[C@@H](OC(=O)CC(C)C)[C@@H]1OC(=O)CC(C)C`, the Potency entry in experiment [1] and in experiment [2] was “inactive” in each case.
`COC(=O)[C@H](OC(C)=O)[C@H]1C(C)(C)C(=O)[C@H]2CC3=C4CC(=O)O[C@@H](c5ccoc5)[C@]4(C)CCC3[C@@]1(C)C2=O` (stereo partly specified): the Potency result in experiment [1] and in experiment [2] was “inactive” throughout.
Consider `CN1C(=O)c2ccccc2-n2c(nc3ccccc3c2=O)/C1=C/c1ccccc1`, for which the Potency result in experiment [1] and in experiment [2] was “inactive” in each case.
Regarding `C[C@@H]1CCN(C(=O)CC#N)C[C@@H]1N(C)c1ncnc2[nH]ccc12`, the Potency result in experiment [1] is “inactive”. Further, the Potency in experiment [2] was 23.5 µM (active).
Take `C[C@@H]1O[C@@H](O[C@H]2[C@H](O[C@H]3[C@H](O[C@H]4CC[C@@]5(C=O)C(CC[C@]6(C)C5CC=C5C7CC(C)(C)C[C@@H](O)[C@]7(C)CC[C@]56C)C4(C)C)O[C@H](C(=O)O)[C@@H](O)[C@@H]3O)OC[C@@H](O)[C@@H]2O)[C@H](O)[C@H](O)[C@H]1O` (stereo partly specified): the activity change, negative = viability loss in experiment [1] was -2.85% [at 9.23 µM]. The activity change, negative = cell killing in experiment [2] is -3.05% [at 9.23 µM].
Take `C/C(=C\CCC(C)(O)c1ccc(C)cc1)C(=O)O` (stereo unspecified): the Potency entry in experiment [1] and in experiment [2] was “inactive” each time.
Regarding `OCc1ccccc1O[C@@H]1O[C@H](CO)[C@@H](O)[C@H](O)[C@H]1O`, the Potency result in experiment [1] and in experiment [2] was “inactive” throughout.
`OCC1=CC[C@@H]2C=CO[C@@H](O[C@@H]3O[C@H](CO)[C@@H](O)[C@H](O)[C@H]3O)[C@H]12`: the Potency result in experiment [1] and in experiment [2] was “inactive” throughout.
On to `O=C(OCc1cccc(O)c1O[C@@H]1O[C@H](CO)[C@@H](O)[C@H](O)[C@H]1O)C1(O)C(=O)C2C=CC1C1C=CC(=O)C(O)(C(=O)OCc3cccc(O)c3O[C@@H]3O[C@H](CO)[C@@H](O)[C@H](O)[C@H]3O)C21` (stereo partly specified), for which, in experiment [1], the activity change, negative = viability loss is -9.51% [at 9.23 µM]. Moreover, the activity change, negative = cell killing in experiment [2] is -22.5% [at 9.23 µM].
Take `COc1cc(/C=C/C(=O)OC(C)(C)C(OC2OC(CO)C(O)C(O)C2O)C(=O)OCc2ccc(OC3OC(CO)C(O)C(O)C3O)cc2)ccc1O` (stereo unspecified): the Potency result in experiment [1] and in experiment [2] was “inactive” throughout.
As to `Cc1ncc([N+](=O)[O-])n1CC(O)CN1CCOCC1` (stereo unspecified), the Potency entry in experiment [1] and in experiment [2] was “inactive” each time.
For `CC1CCC2C(C)(C)CC(C)(CO)C2(O)C1C(=O)O` (stereo unspecified), the Potency entry in experiment [1] and in experiment [2] was “inactive” in each case.
With `COc1ccc2c(c1O)OC[C@H]1c3ccc(O)cc3O[C@@H]21`, the Potency result in experiment [1] and in experiment [2] was “inactive” each time.
In the case of `COc1cc(COC2OC(CO)C(O)C(O)C2O)cc(OC)c1O` (stereo unspecified), the Potency result in experiment [1] and in experiment [2] was “inactive” throughout.
Regarding `C=C(C(=O)O)[C@@H]1CC=C2CCC[C@H](C)[C@@]2(C)C1`, the Potency entry in experiment [1] and in experiment [2] was “inactive” each time.
Turning to `C=C1C(=O)OC2CC(C)=C(C(C)CCCO[C@@H]3O[C@H](CO)[C@@H](O)[C@H](O)[C@H]3O)C(O)C12` (stereo partly specified), the Potency entry in experiment [1] and in experiment [2] was “inactive” each time.
In the case of `C=C(C(=O)OC)C1CCC2(C)C(O[C@@H]3O[C@H](CO)[C@@H](O)[C@H](O)[C@H]3O)CC(=O)C(C)C2C1O` (stereo partly specified), the Potency result in experiment [1] and in experiment [2] was “inactive” each time.
Take `CC(=O)O[C@H]1[C@H](Oc2ccccc2COC(=O)C2(O)C=CCCC2=O)O[C@H](CO)[C@@H](O)[C@@H]1O` (stereo partly specified): the Potency was 8.93 µM (active) in experiment [1] and 7.09 µM (active) in experiment [2].
Taken in the same sequence, the figures for `C=C1CC23CCC4[C@@](C)(CCC[C@@]4(C)C(=O)O)C2CCC1C3` (stereo partly specified) were “inactive” and “inactive”.
Consider `CC1(C)O[C@]23C[C@H]1C[C@H](OC(=O)c1ccoc1)[C@]2(C)[C@@H](OC(=O)c1ccoc1)CCC3(C)O` (stereo partly specified), for which the Potency entry in experiment [1] and in experiment [2] was “inactive” in each case.
As for `CC(NC(=O)CC(=O)O)c1nc2ccccc2c(=O)[nH]1` (stereo unspecified), the Potency result in experiment [1] and in experiment [2] was “inactive” in each case.
For the molecule `C=CC1(C)CC(O)C2(CCC3C(C)(C(=O)O)CCCC3(C)C2=O)C1` (stereo unspecified), the Potency result in experiment [1] and in experiment [2] was “inactive” in each case.
As for `C=C1[C@@H]2CC[C@@]3(C)[C@H](c4ccoc4)OC(=O)C[C@]13O[C@H]1CC(=O)C(C)(C)[C@H](CC(=O)OC)[C@]12C`, the Potency result in experiment [1] and in experiment [2] was “inactive” in each case.
Turning to `CC1CC(O)CC(C)(C)C1(O)CCO` (stereo unspecified), the Potency result in experiment [1] and in experiment [2] was “inactive” each time.
As to `CN1C(=O)N[C@@H](Cc2c[nH]c3c(Cl)cccc23)C1=O`, the Potency entry in experiment [1] and in experiment [2] was “inactive” each time.
As to `CC1=CC(=O)CC(C)(C)C1(O)CCC(C)O` (stereo unspecified), the Potency result in experiment [1] and in experiment [2] was “inactive” in each case.
Take `C[C@@H]1O[C@@H](O[C@@H]2[C@@H](O)[C@@H](O)[C@H](O[C@@H]3[C@@H](O)[C@@H](O[C@]4(CO)O[C@H](CO)[C@@H](O)[C@@H]4OC(=O)/C=C/c4ccc(O)cc4)O[C@H](CO)[C@H]3OC(=O)/C=C/c3ccc(O)cc3)O[C@H]2C)[C@H](O)[C@H](O)[C@H]1O`: the outcome in experiment [1] was “inactive [at 9.23 µM]”. Further, in experiment [2], the activity change, negative = cell killing was 1.92% [at 9.23 µM].

For the origin of these results see PubChem BioAssay (NCATS).
